For 7 compounds, growth results are on record in PubChem BioAssay (NCI).

The panel holds about 83,000 compounds, 20% with a hit somewhere; the sample as a whole holds those more often.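 A percent growth of 40 corresponds to 60% growth inhibition; 0 means no net growth; -100 means all cells died. Active threshold: below 10.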 A number with no mark means an inactive call. Calls of active or inactive are those of the source.

Among the test systems are SK-MEL-2 melanoma; EKVX NSCLC; SN12C renal; UO-31 renal; TK-10 renal; ACHN renal; CAKI-1 renal; A498 renal; CCRF-CEM leukemia; MOLT-4 leukemia; SR leukemia; RPMI-8226 leukemia; OVCAR-8 ovarian; OVCAR-5 ovarian; OVCAR-4 ovarian; SK-OV-3 ovarian; IGROV1 ovarian; OVCAR-3 ovarian; HS 578T breast; NCI/ADR-RES ovarian.
What all share (assay): NCI-60 one-dose screen, 48 h (100 = growth as untreated, 0 = no growth, -100 = all killed)
Holding throughout (settings): 10 µM unless noted

Take `Oc1ccc(Cl)c(Nc2nc(SCCN3CCOCC3)nc3c2cnn3CC(Cl)c2ccc(Br)cc2)c1` (stereo not given): the growth in the experiment with SK-MEL-2 melanoma was 20.6%; in the experiment with EKVX NSCLC it was 37%; with SN12C renal it was 35%; in the experiment with UO-31 renal, 14%; in the experiment on TK-10 renal, 36.1%; with ACHN renal, 12.9%. Further, the growth was 21.2% in the experiment with CAKI-1 renal; 63.4% in the experiment with A498 renal; 3.42% (active) in the experiment on CCRF-CEM leukemia; -24% (active) in the experiment with MOLT-4 leukemia; -26.7% (active) in the experiment on SR leukemia; 19.2% in the experiment on RPMI-8226 leukemia. The growth with OVCAR-8 ovarian was 16.5%; in the experiment with OVCAR-5 ovarian, 50.4%; in the experiment on OVCAR-4 ovarian, 31.7%; with SK-OV-3 ovarian, 65.8%; in the experiment with IGROV1 ovarian, 1.12% (active); in the experiment with OVCAR-3 ovarian, 29.9%. The growth is -15.5% (active) in the experiment with HS 578T breast and 13.5% with NCI/ADR-RES ovarian.
On to `Cn1cc(-c2cc3nc(-c4cn(C)c5ncc(Br)cc45)cc(N)n3n2)c2cc(F)ccc21`, for which the growth was 88.8% with SK-MEL-2 melanoma; 49% in the experiment with EKVX NSCLC; 26.4% in the experiment with SN12C renal; 20.3% in the experiment on UO-31 renal; 16% in the experiment with TK-10 renal; -7.44% (active) with ACHN renal. Also, the growth with CAKI-1 renal is -3.51% (active); in the experiment with A498 renal, 125%; in the experiment with CCRF-CEM leukemia, 5.26% (active); in the experiment with MOLT-4 leukemia it was 17.4%; with SR leukemia it was -23.7% (active); with RPMI-8226 leukemia, 32.9%. In addition, the growth in the experiment on OVCAR-8 ovarian was 10.5%; with OVCAR-5 ovarian it was 31.8%; in the experiment on OVCAR-4 ovarian it was 3.36% (active); in the experiment on SK-OV-3 ovarian, 75%; in the experiment with IGROV1 ovarian, 19.8%; in the experiment with OVCAR-3 ovarian it was 20.3%. The growth with HS 578T breast was 35%; in the experiment with NCI/ADR-RES ovarian it was 10.5%.
Consider `COc1ccc2[nH]c(=O)c(CSc3ccccc3Nc3nccc(-c4ccc(Cl)cc4)n3)cc2c1`, for which the growth with SK-MEL-2 melanoma was 57.9%; in the experiment with EKVX NSCLC it was 60%; with SN12C renal, -2.68% (active); in the experiment with UO-31 renal, 45.8%; in the experiment on TK-10 renal, 90.3%; in the experiment on ACHN renal, 31%. Further, the growth with CAKI-1 renal was -1.64% (active); in the experiment on A498 renal, 85.8%; with CCRF-CEM leukemia, 28.4%; with MOLT-4 leukemia, -2.12% (active); with SR leukemia, -1.58% (active); in the experiment on RPMI-8226 leukemia it was 30.4%. In addition, the growth is 39.5% in the experiment with OVCAR-8 ovarian; 84.7% in the experiment with OVCAR-5 ovarian; 38.3% with OVCAR-4 ovarian; 57.7% with SK-OV-3 ovarian; 55.9% in the experiment with IGROV1 ovarian; 39.8% in the experiment on OVCAR-3 ovarian. The growth is 37.1% with HS 578T breast and 34.4% in the experiment on NCI/ADR-RES ovarian.
In the case of `c1n[nH]cc1-c1nc2ccc3cn[nH]c3c2c2c1CCCC2`, the growth in the experiment on SK-MEL-2 melanoma was 104%; with EKVX NSCLC, 69.1%; in the experiment with SN12C renal, 74.3%; with UO-31 renal, 61.1%; in the experiment on TK-10 renal it was 104%; in the experiment with ACHN renal, 73.5%. For the same compound, the growth in the experiment with CAKI-1 renal was 39.2%; in the experiment with A498 renal it was 93.8%; in the experiment on CCRF-CEM leukemia, 104%; in the experiment with MOLT-4 leukemia it was 92.7%; in the experiment with SR leukemia, 74.5%; in the experiment with RPMI-8226 leukemia it was 85.3%. In addition, the growth with OVCAR-8 ovarian was 89.2%; with OVCAR-5 ovarian, 89.9%; in the experiment on OVCAR-4 ovarian, 96.1%; with SK-OV-3 ovarian, 96.8%; in the experiment with IGROV1 ovarian it was 66.5%; in the experiment with OVCAR-3 ovarian, 109%. For the same compound, the values for the growth in the experiment with HS 578T breast and in the experiment on NCI/ADR-RES ovarian were 53% and 88.7%, respectively.
Regarding `Cn1ncc2c(N)nc(Oc3ccccc3-c3ccccc3)nc21`, the growth with SK-MEL-2 melanoma is -4.9% (active); in the experiment with EKVX NSCLC, 41.6%; in the experiment with SN12C renal, 43.3%; with UO-31 renal, 48.1%; in the experiment with TK-10 renal, 65.1%; in the experiment with ACHN renal it was 51.6%. Moreover, the growth with CAKI-1 renal is 29%; with A498 renal it was 105%; in the experiment on CCRF-CEM leukemia, 25.5%; in the experiment on MOLT-4 leukemia, 8.1% (active); with SR leukemia, -4.14% (active); in the experiment on RPMI-8226 leukemia, 19.4%. The growth with OVCAR-8 ovarian was 36.2%; in the experiment with OVCAR-5 ovarian, 66.8%; with OVCAR-4 ovarian, 58.3%; in the experiment with SK-OV-3 ovarian it was 110%; with IGROV1 ovarian, 38.6%; in the experiment on OVCAR-3 ovarian, 27.9%. The values for the growth with HS 578T breast and in the experiment on NCI/ADR-RES ovarian were 40.9% and -9.01% (active), respectively.
Take `Cc1ccc(-c2cc(-c3ccccc3)[nH]c(=O)c2C#N)cc1`: the growth with SK-MEL-2 melanoma was 95.5%; in the experiment with EKVX NSCLC it was 82.8%; in the experiment on SN12C renal it was 86.5%; with UO-31 renal it was 73.2%; with TK-10 renal, 95.1%; with ACHN renal, 79.1%. Further, the growth with CAKI-1 renal was 81.9%; in the experiment with A498 renal, 84.8%; in the experiment with CCRF-CEM leukemia, 76.7%; with MOLT-4 leukemia, 91.3%; with SR leukemia, 73.3%; in the experiment on RPMI-8226 leukemia it was 76.7%. Moreover, the growth with OVCAR-8 ovarian is 93.5%; in the experiment with OVCAR-5 ovarian it was 109%; in the experiment on OVCAR-4 ovarian, 94.1%; in the experiment with SK-OV-3 ovarian, 107%; in the experiment on IGROV1 ovarian, 91.9%; with OVCAR-3 ovarian, 98.4%. Further, the growth with HS 578T breast is 84.6%; in the experiment with NCI/ADR-RES ovarian, 82.3%.
`CCCSc1nnc(-c2c(C)nc3sccn23)o1`: the growth was 104% in the experiment on SK-MEL-2 melanoma; 66.8% in the experiment on EKVX NSCLC; 87.1% in the experiment on SN12C renal; 69.9% with UO-31 renal; 113% in the experiment with TK-10 renal; 84.9% in the experiment with ACHN renal. In addition, the growth is 79.4% in the experiment on CAKI-1 renal; 92.3% in the experiment with A498 renal; 86.3% in the experiment with CCRF-CEM leukemia; 94.4% in the experiment with MOLT-4 leukemia; 120% in the experiment with SR leukemia; 70.3% in the experiment with RPMI-8226 leukemia. Moreover, the growth is 98.3% with OVCAR-8 ovarian; 85.9% in the experiment with OVCAR-5 ovarian; 71.9% in the experiment with OVCAR-4 ovarian; 108% in the experiment with SK-OV-3 ovarian; 83.8% in the experiment on IGROV1 ovarian; 98.5% in the experiment with OVCAR-3 ovarian. For the same compound, the growth with HS 578T breast was 79.6%; with NCI/ADR-RES ovarian, 83.5%.
